Hits are enriched below; roughly 3% of the tested compounds scored in any of these assays.
NALP1 yeast inh: blocks the NALP1 inflammasome reconstituted in yeast | 0.61% of 280,000 active | S. cerevisiae NALP1/ASC/caspase-1 growth, X-gal OD620, 72 h | inhibition, % at 10 µM | AID 2071; in the data active means inhibition mostly above about 24%, no sharp cut-off; inactive means mostly below about 32%
A1 inh: inhibitors of the anti-apoptotic protein A1, read as caspase activation. caspase activation, % (no concentration beside the values). MEF A1-2A-BIM cells, Caspase-Glo 3/7 luminescence, 3 h; percent of clofoctol response, vehicle zero. 0.066% of 330,000 active;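 active means over half of replicate activation scores above 10%, or exactly half above 10 with the replicate mean above 10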
NLRP3 yeast inh: blocks the NALP3 inflammasome reconstituted in yeast. Yeast reconstituted NLRP3/ASC/caspase-1, beta-gal luminescence, 24 h. inhibition, % at 10 µM. 0.39% of 330,000 active;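 active means inhibition of 50% or more; inactive means inhibition below 50%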;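 further: plate controls were induced DMSO wells for no effect and uninduced yeast grown without galactose for full effect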
Mot1-301 SUMO: blocks SUMOylation pathway, rescuing yeast Mot1-301 growth | growth rescue, % at 18.8 µM | 1% of 320,000 active | AID 2716 | S. cerevisiae Mot1-301 growth rescue, ATP luminescence, 38.5C; percent above DMSO median, 100 means doubled;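 active means every valid replicate shows activation above 250% relative to neutral control wells; inactive means the rest, any valid replicate at or below 250%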;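 further: OY570 slx delta 5 strain wells were the positive control but not used for scaling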
CHT PAM: allosterically activates the human high affinity choline transporter; AID 488977; B-score at 10 µM; CHT-expressing cells, membrane potential dye, choline EC20; active compounds read high; LV-AA mutant CHT in HEK293 cells; 0.49% of 310,000 active; Q9GZV3;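 active means initial fluorescence not abnormally high and integrated response B-score, plate-corrected, over 3 SD above library mean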
Target sequence (Q9GZV3 whole entry, looked up): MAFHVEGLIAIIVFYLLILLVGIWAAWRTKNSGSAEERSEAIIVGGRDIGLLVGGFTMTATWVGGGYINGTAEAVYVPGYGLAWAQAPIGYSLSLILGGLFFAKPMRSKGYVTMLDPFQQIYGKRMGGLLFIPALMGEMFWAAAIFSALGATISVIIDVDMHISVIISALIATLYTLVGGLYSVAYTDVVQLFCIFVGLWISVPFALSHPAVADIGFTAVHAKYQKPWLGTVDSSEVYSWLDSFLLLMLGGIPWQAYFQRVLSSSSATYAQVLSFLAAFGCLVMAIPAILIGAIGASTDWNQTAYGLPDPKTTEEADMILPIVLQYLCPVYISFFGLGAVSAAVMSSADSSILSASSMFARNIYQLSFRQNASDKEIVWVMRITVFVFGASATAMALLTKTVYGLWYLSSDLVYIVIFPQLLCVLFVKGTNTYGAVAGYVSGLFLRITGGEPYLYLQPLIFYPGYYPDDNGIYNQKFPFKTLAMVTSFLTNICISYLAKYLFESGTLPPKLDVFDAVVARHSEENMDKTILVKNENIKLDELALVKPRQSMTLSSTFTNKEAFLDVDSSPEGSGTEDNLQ
CHT block: inhibitors of human choline transporter CHT. Q9GZV3. CHT-expressing cells, membrane potential dye, choline response; active compounds read low. B-score at 10 µM. 0.86% of 310,000 active. AID 488975;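 active means B-score over 3 SD under the library average, and starting fluorescence ratio not unusually high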;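 further: choline stimulus applied at its EC90 after an EC20 pre-addition; B-score computed on integrated fluorescence ratio after choline addition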
CHT inh conf: human CHT inhibition, confirmatory screen. shares compounds with CHT block. CHT-expressing cells, choline membrane potential dye; LV-to-AA substituted CHT, HEK293 cells. CHT activity remaining % of control (active compounds read low), % at 10 µM. 70% of 2,400 active. AID 493221;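 active means choline transporter activity left, mean of duplicates at 10 µM, below buffer-only control mean minus 3 SD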;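 further: depolarization triggered by choline at its EC90 following an EC20 pre-addition; 0% = hemicholinium-3 full block and 100% = buffer-only control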
HEK293 CHT ctr: activity in parental HEK293 cells lacking CHT. membrane potential ratio readout (active if shifted either direction beyond buffer ±3SD; no single direction) at 10 µM. 4% of 2,400 active. membrane potential dye, choline response; active = decrease or increase beyond buffer ±3SD. shares compounds with CHT block. AID 493222;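 further: parental cells lack the transporter so any hit is non-specific; ratio is peak minus trough fluorescence over baseline after EC90 choline challenge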
Starred values were filed as active, the others as inactive; i = inactive; . = not tested or not shown.

SMILES	NALP1 yeast inh	A1 inh	NLRP3 yeast inh	Mot1-301 SUMO	CHT PAM	CHT block	CHT inh conf	HEK293 CHT ctr
O=C(c1ccco1)N1CCC(c2nc(-c3ccccc3Cl)no2)CC1	-4	0	-1	0	i	-5.7*	i	i
CCN(CC)C(=O)N1CCN(S(=O)(=O)c2ccc(C)c(C)c2)CC1	12	0	29	-2	i	-7.4*	37%*	i
Cc1ccc(S(=O)(=O)Nc2cc(C(=O)NCCN(C)C)ccc2N2CCCCC2)cc1	23	0	2	11	i	-15*	19%*	3.2*
CCCc1cc(C(=O)NNC(=S)NCC2CCCO2)cs1 (configuration not stated)	8	0	13	-11	i	i	.	.
CCc1cccc(CC)c1NC(=O)CN1CCc2cc(OC)c(OC)cc2C1	13	-1	-3	468	i	i	.	.
C=CCn1c(SCc2ccc(C(=O)O)cc2)nc2sc(C)c(C)c2c1=O	20	-1	3	-8	i	i	.	.
CC(=O)OCCCCCCCCCCC[N+]1(C)CCCCC1	6	1	18	13	i	-8.3*	27%*	i
COc1ccc2c(c1)sc1nc(=O)ccn12	5	0	19	140	i	i	.	.
CC1CN(C(=O)CCC(=O)NC(C)c2ccccc2)c2cc(Cl)ccc2O1 (configuration not stated)	-14	0	12	-14	i	i	24%*	i
Cc1cccc(N2CCN(C(=O)c3ccc(NS(=O)(=O)c4ccc5[nH]c(=O)[nH]c5c4)cc3)CC2)c1C	6	1	16	-16	i	-5.1*	i	i
O=S(=O)(c1ccc(N2CCCC2)nc1)N1CCCC1	-1	0	4	2	i	-5.8*	43%*	i
Cc1nn(-c2ccccc2)c(N2CCCC2)c1/C=N/Nc1ccc(S(N)(=O)=O)cc1[N+](=O)[O-]	36	0	8	0	i	-5*	i	i
Cc1ccc(OCC(O)Cn2c(=N)n(Cc3ccccc3)c3ccccc32)cc1 (configuration not stated)	4	0	1	4	i	-9*	51%*	i
COc1ccc2c(C)cc(SCC(=O)NC3CCCC3)nc2c1	.	0	48	-5	.	.	.	.
N#CC(c1ccccc1)c1ccc2c(C(F)(F)F)cc(C(F)(F)F)nc2n1 (configuration not stated)	11	0	8	.	i	-5.5*	i	i
COc1ccc(-c2nnc(SCC(=O)NCc3cccs3)n2C)cc1	10	1	25	59	i	i	.	.
COc1ccccc1C(=O)CN1C(=O)NC2(CCCCCC2)C1=O	.	2	17	1	.	.	.	.
Cc1ccc[n+](CC(=O)c2ccc(Cl)cc2)c1	0	-1	17	-4	i	-11*	5.6%*	i
O=C(COc1cc(F)ccc1[N+](=O)[O-])Nc1cccc(S(=O)(=O)NC2=NCCC2)c1	.	-1	3	0	.	.	.	.
Cc1cc(O)ccc1NS(=O)(=O)c1ccc2c3c(cccc13)C(=O)N2	3	0	21	-5	i	-6.5*	57%*	i
CCCn1nc([N+](=O)[O-])c(C(C#N)c2nc3ccccc3s2)c(Cl)c1=O (configuration not stated)	-4	-1	-21	-26	i	-14*	17%*	i
COc1ccc(CN(C)c2ncnc3sccc23)c(OC)c1OC	4	0	-13	-35	i	i	65%*	i
CC1CCN(S(=O)(=O)c2nnc(NC(=O)c3cccc([N+](=O)[O-])c3)s2)CC1	14	-1	12	-10	i	-9.6*	60%*	i
O=C(CCn1nnc2ccccc21)OCC(=O)c1ccc(F)cc1	3	0	10	-20	i	i	.	.
O=C(Nc1cccc(C(=O)N2CCCCC2)c1)c1ccccc1Br	2	0	20	-14	i	-5.2*	25%*	i
SMILES	NALP1 yeast inh	A1 inh	NLRP3 yeast inh	Mot1-301 SUMO	CHT PAM	CHT block	CHT inh conf	HEK293 CHT ctr
O=C(NC1CCCCCC1)c1c(O)nc2sccn2c1=O	.	0	45	-3	i	i	.	.
Cc1cccc(-n2nnc(C(=O)NCc3ccco3)c2N)c1	9	0	8	-10	i	i	.	.
CCOC(=O)c1sc(NC(=O)CSc2nc3c(c(=O)n2-c2ccc(C)cc2)SCC3)c(C(=O)OCC)c1C	27	-1	13	-29	i	-7*	69%*	i
N#Cc1ccccc1NC(=O)COC(=O)/C=C/c1ccc(S(=O)(=O)N2CCOCC2)cc1	.	1	17	-4	.	.	.	.
Cc1noc(C)c1COC(=O)c1ccc(F)c(S(=O)(=O)N2CCCCC2)c1	-7	-1	8	1	i	-5*	69%*	i
CC(C)OC(=O)CN1CCN(S(=O)(=O)c2cc(Cl)ccc2Cl)CC1	20	0	22	16	i	-6.4*	66%*	i
N#C/C(=N\Nc1cccc(Cl)c1)C(=O)c1ccccc1	3	-2	44	.	i	-5.2*	66%*	i
O=[N+]([O-])/C(C(=C(Cl)Cl)N1CCN(Cc2ccccc2)CC1)=C1\NCCN1Cc1ccc(Cl)nc1	51	2	16	-1	i	-13*	4.7%*	i
CCOCCn1c(CN2CCN(c3ccc(F)cc3)CC2)nc2c1c(=O)n(C)c(=O)n2C	0	1	-10	-5	i	-17*	10%*	i
CC1(C)CC(N2CCCC2)=CC(=[N+]2CCCCC2)C1	7	1	4	86	i	i	.	.
Cc1cc(-c2ccc(C)c(S(=O)(=O)N3CC(=O)Nc4ccccc43)c2)on1	22	0	17	4	i	i	.	.
CCc1ccccc1NC(=O)C1CCN(S(C)(=O)=O)CC1	.	0	22	6	i	i	.	.
